Measurements taken from PubChem BioAssay (Tox21).
Inconclusive results are not listed. The source made the active and inactive calls. Calls come from the whole dose curve; as a rule, active = well fitted cell-killing curve with a large enough effect in the repeat runs; inconclusive = weak or mixed curves, or effect the other way; inactive = flat fitted curve, though single readings scatter.

Assay: qHTS RealTime-Glo MT Cell Viability Assay in HEK293 cells - 40 hour (AID 1224874); note: nearly all actives have a fitted effect of over 50% in size
Conditions: RealTime-Glo luminescence; max response: stronger effect = lower value
Source text: U.S. Tox21 Program National Center for Advancing Translational Sciences [NCATS] NIH Chemical Genomics Center [NCGC] U.S. Environmental Protection Agency [EPA] National Institutes of Environmental Health Sciences [NIEHS] National Toxicology Program [NTP] U.S. Food and Drug Administration [FDA] Tox21 Assay Overview: Measure of cell viability is critical in the cell-base assay. Analysis of cell viability is necessary for the characterization of cell responses to cytotoxic drugs and environmental stress. A RealTime-Glo MT Cell Viability Assay to monitor cell viability in real time of continues cell culture during 40 hours of compound treatment was used to screen Tox21 10K library compounds in Hek293 cells. The RealTime-Glo MT Cell Viability Assay is a nonlytic, homogeneous, bioluminescent method to measure cell viability in real time using a simple, plate-based method. The assay involves adding NanoLuc luciferase and a cell-permeant prosubstrate to cells in culture. Viable cells reduce the proprietary prosubstrate to generate a substrate for NanoLuc luciferase. This substrate diffuses from cells into the surrounding culture medium, where it is rapidly used by the NanoLuc Enzyme to produce a luminescent signal. The signal correlates with the number of viable cells, making the assay well suited for cytotoxicity studies.
Tox21 Assay Protocol Summary: The mixture of Hek293 cell suspension and reagents were dispensed at 600cells/6 ul/well in 1536-well tissue culture treated black solid bottom plates using a Multidrop dispenser. After the assay plates were incubated at a 37 C/5% CO2 incubator for 5 hours, 23 nL of compounds dissolved in DMSO, positive and negative controls was transferred to the assay plate by a pintool work station. The plates were incubated at 37 C for 40 hours. The luminescence intensity were measured at 0h, 8h, 16h, 24h, 32h and 40h time points using ViewLux plate reader during compound treatment.
% is set by controls: 0 for no effect and ±100 for the full control effect; potency is the fitted concentration of half-maximal effect.

Compound	max response	Potency
CC(C)(C)NCC(O)c1cc(Cl)c(N)c(Cl)c1 (stereo not given)	2.03% (inactive)	–
COc1cc(OC)nc(NC(=O)NS(=O)(=O)c2ncccc2OCC(F)(F)F)n1	0.591% (inactive)	–
O=S(=O)(O)C(F)(F)C(F)(F)C(F)(F)C(F)(F)C(F)(F)C(F)(F)F	2.43% (inactive)	–
CCOC(=O)C(c1c(O)c2ccccc2oc1=O)c1c(O)c2ccccc2oc1=O	4.14% (inactive)	–
CCCSC(=O)N(CCC)CCC	7.77% (inactive)	–
CS(=O)(=O)c1cc(C(F)(F)F)ccc1C(=O)c1cnoc1C1CC1	-3.5% (inactive)	–
O=[N+]([O-])c1cc(Cl)c(Cl)c(Cl)c1	5.08% (inactive)	–
CCN(CC)C(C)C(=O)c1ccccc1 (stereo not given)	2.31% (inactive)	–
CC1(C)C(=O)NC(=O)NC1=O	-10.9% (inactive)	–
COC(=O)C(c1ccccc1)C1CCCCN1 (stereo not given)	2.03% (inactive)	–
CC(=O)CC(c1ccc(Cl)cc1)c1c(O)c2ccccc2oc1=O (stereo not given)	-9.42% (inactive)	–
N#CC(O)c1ccccc1 (stereo not given)	19.9% (inactive)	–
CC1CCC(=O)O1 (stereo not given)	-22.6% (inactive)	–
CCOP(=O)(N=C1SCCS1)OCC	21.4% (inactive)	–
COC(=O)C(C)Oc1ccc(Oc2ccc(Cl)cc2Cl)cc1 (stereo not given)	-8.07% (inactive)	–
Nc1cc2c3c(c1)C(c1ccccc1)=N[C@@H](NC(=O)c1cccnc1)C(=O)N3CC2	-6.57% (inactive)	–
O=C(CCN1CC1)OCC(CO)(COC(=O)CCN1CC1)COC(=O)CCN1CC1	0.103% (inactive)	–
CC(C)CC#N	8.82% (inactive)	–
Nc1ccccc1Cl	15.7% (inactive)	–
CCN(CC)c1nc(C)cc(OP(=S)(OC)OC)n1	2.28% (inactive)	–

Compound	max response	Potency
COP(N)(=S)Oc1ccccc1C(=O)OC(C)C (stereo not given)	-8.89% (inactive)	–
CC(C)(C)OC(=O)c1ncn2c1[C@@H]1CCCN1C(=O)c1c(Br)cccc1-2	-21.6% (inactive)	–
NC1=NC(=O)C(c2ccccc2)O1 (stereo not given)	1.11% (inactive)	–
CC1=NNC(=O)N(/N=C/c2cccnc2)C1	3.94% (inactive)	–
CCSC(=O)N(CC)C1CCCCC1	-0.642% (inactive)	–
CC(C=O)Cc1ccc2c(c1)OCO2 (stereo not given)	0.337% (inactive)	–
Cc1cc(C)nc(Nc2ccccc2)n1	-2.72% (inactive)	–
O=C(Nc1ccccc1)c1ccccc1I	-14.8% (inactive)	–
CC1=C(C(=O)Nc2ccccc2)S(=O)(=O)CCO1	–	43.6 µM (active)
Oc1c(Cl)cccc1Cl	0.323% (inactive)	–
CNCC(=O)c1ccc(O)c(O)c1	2.09% (inactive)	–
CN1C[C@@H](NS(=O)(=O)N(C)C)C[C@@H]2c3cccc4c3c(cn4C)C[C@H]21	-20.7% (inactive)	–
O=[N+]([O-])c1cccc2c([N+](=O)[O-])cccc12	–	49.2 µM (active)
COP(=S)(OC)Oc1c(Cl)cc(C)cc1Cl	0.348% (inactive)	–
CNNC	-7.62% (inactive)	–
CC(Cl)(Cl)[N+](=O)[O-]	2.41% (inactive)	–
N#CCBr	6.36% (inactive)	–
O=NN1CCN(N=O)CC1	-6.3% (inactive)	–
Nc1cnn(-c2ccccc2)c(=O)c1Cl	20.5% (inactive)	–
CCC#N	0.0723% (inactive)	–
